Laboratory results taken from PubChem BioAssay.
Calls of active or inactive are those of the source. Unless noted, how the calls were made is not given here.

Experiments:
[1] = tested on: Wnt5a (protein binding on small-molecule microarray); assay: small molecules binding Wnt5a protein – biophysical, small-molecule microarray, 635/667 nm fluorescence, primary screen (AID 1142); settings: 635 nm fluorescence, higher = more signal;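 further: fluorescence read at 667 nm with signal to noise per printed feature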
[2] = ATP-based viability of Huh7 replicon cells – cell-based, CellTiter-Glo luminescence, basal, 48 h, cytotoxicity control for HCV replication inhibitor project, primary screen (AID 1143); settings: higher = more signal, called active from +8 up or from −8 down;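 further: Huh7 hepatoma cells carrying a hepatitis C replication reporter with no stimulus; test concentration not given here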
[3] = Pseudomonas biofilm growth suppression – PAO1 strain, BacTiter-Glo luminescence, LB-PBS, primary screen (AID 1144); settings: P. aeruginosa PAO1 biofilm, 12 h, higher = more signal
[4] = basal CRE-LacZ reporter activity in PC12 – cell-based, unstimulated, primary screen (AID 1145); settings: no forskolin, luminescence, 4.5 h, higher = more signal, called active from +8 up or from −8 down
[5] = forskolin-driven CRE-LacZ activity in PC12 – cell-based, CRE-LacZ reporter, forskolin-stimulated, primary screen (AID 1146); settings: luminescence, 4.5 h, higher = more signal, called active from +8 up or from −8 down;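 further: PC12 cells with 6xCRE LacZ reporter stimulated by forskolin 10 µM; beta-galactosidase reporter signal reflecting CREB driven transcription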
[6] = target: Streptavidin (Streptomyces avidinii) (UniProt P22629); assay: compounds binding control protein streptavidin – biophysical, small-molecule microarray, 635/667 nm fluorescence, artefact control for SMM compound annotation, primary screen (AID 1147); settings: higher = more signal;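 further: signal reflects streptavidin binding to arrayed compounds as a control protein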
[7] = probe aInhba binding on compound microarray – biochemical, small-molecule microarray, 635/667 nm fluorescence, primary screen (AID 1148); settings: higher = more signal;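 further: score merges 667nm spot fluorescence with signal-to-noise for antibody binding to printed compounds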
Torsin-1A (Homo sapiens) [8] = target: Torsin-1A (Homo sapiens) (UniProt O14656); assay: TOR1A wild-type binding on microarray – cell lysate, small-molecule microarray, lysate, 635/667 nm, primary screen (AID 1149); settings: COS7 hTOR1A-WT lysate, 635 nm fluorescence, higher = more signal
Torsin-1A (Homo sapiens) [9] = target: Torsin-1A (Homo sapiens) (UniProt O14656); assay: torsin A mutant lysate binding on microarrays – cell lysate, small-molecule microarray, COS7 lysate, 635/667 nm fluorescence, primary screen (AID 1150); settings: COS7 hTOR1A mutant lysate, 635 nm fluorescence, higher = more signal;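 further: score pools 667 nm emission and signal to noise measuring lysate protein binding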
[10] = tested on: Sonic hedgehog protein (Shh); assay: Sonic hedgehog microarray binding compounds – biochemical, small-molecule microarray, 635/667 nm fluorescence, primary screen (AID 1151); settings: 635 nm fluorescence, higher = more signal;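 further: Shh protein binding to compounds spotted on small-molecule microarray slides; score combines spot fluorescence intensity with signal-to-noise across triplicate slides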

Streptavidin (Streptomyces avidinii), sequence (P22629 whole entry, looked up): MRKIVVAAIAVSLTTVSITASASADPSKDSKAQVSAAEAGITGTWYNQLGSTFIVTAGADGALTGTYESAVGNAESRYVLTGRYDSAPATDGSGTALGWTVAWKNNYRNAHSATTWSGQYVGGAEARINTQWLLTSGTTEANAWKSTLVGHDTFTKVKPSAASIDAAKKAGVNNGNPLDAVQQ
Torsin-1A (Homo sapiens), sequence (O14656 whole entry, looked up): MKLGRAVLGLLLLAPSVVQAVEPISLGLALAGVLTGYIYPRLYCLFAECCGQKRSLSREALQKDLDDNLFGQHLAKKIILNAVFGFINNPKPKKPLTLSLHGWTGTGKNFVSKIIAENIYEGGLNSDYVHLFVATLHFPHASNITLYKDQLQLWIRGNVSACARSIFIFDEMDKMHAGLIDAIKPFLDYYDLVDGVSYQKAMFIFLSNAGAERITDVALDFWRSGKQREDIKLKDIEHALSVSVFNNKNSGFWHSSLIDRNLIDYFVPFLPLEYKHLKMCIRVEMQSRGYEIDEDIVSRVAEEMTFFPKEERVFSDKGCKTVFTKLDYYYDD

Row | SMILES | composite z-score [1] | z-score [2] | z-score [3] | z-score [4] | z-score [5] | composite z-score [6] | composite z-score [7] | composite z-score (Torsin-1A (Homo sapiens) [8]) | composite z-score (Torsin-1A (Homo sapiens) [9]) | composite z-score [10]
1 | COC(=O)CC=C[C@@H](C)[C@@H](C=NOC[C@H]1O[C@H](c2ccccc2)C=C[C@@H]1Oc1ccc(OC)cc1)OC | 0.0372 | -0.193 (inactive) | 0.257 (inactive) | 1.34 (inactive) | 0.611 (inactive) | -0.682 | -0.208 | -0.52 | -0.305 | 0.161
2 | CCOC(=O)[C@H](Cc1ccccc1)NC(=O)CCC1CC(OC(=O)NCCc2ccc(F)cc2)CC2(CCCC(COC(=O)NCC3CCCCC3)O2)O1 (stereo not given in full) | 0.0457 | -0.224 (inactive) | -1.12 (inactive) | 0.29 (inactive) | 0.624 (inactive) | 0.644 | 0.0074 | 0.846 | 0.438 | 1.23
3 | COC(=O)[C@@H]1CC[C@@H](C)[C@H](c2ccc(Br)cc2)N1 | -0.0771 | -1.09 (inactive) | 0.328 (inactive) | -0.258 (inactive) | -1.02 (inactive) | -0.165 | -0.249 | 0.303 | 0.145 | -0.139
4 | CC(CCN1CCCCc2nc(C)c(C)cc21)=NO[C@H](C)c1cn([C@H](CO)Cc2ccccc2)nn1 | 0.101 | -1.11 (inactive) | 0.0152 (inactive) | 2.24 (inactive) | 0.743 (inactive) | 0.0378 | -0.256 | 2.04 | 0.164 | 1.32
5 | CC(CCN1CCc2nc(-c3ccccc3)c(-c3ccccc3)cc2C1)=NOC[C@@H](O)COCc1ccco1 | 0.133 | 0.42 (inactive) | -0.255 (inactive) | -0.878 (inactive) | -0.724 (inactive) | 0.526 | -0.0589 | 1.15 | 1.25 | 1.31
6 | COc1ccc(O[C@H]2C=C[C@@H](c3ccccc3)O[C@@H]2COC(=O)CCC(C)=NO[C@@H]2O[C@H](COC(C)=O)[C@@H](OC(C)=O)[C@H](OC(C)=O)[C@H]2OC(C)=O)cc1 | 0.0276 | -0.178 (inactive) | -0.333 (inactive) | 2.85 (inactive) | 0.847 (inactive) | 0.484 | -0.106 | 0.495 | 0.21 | 0.918
7 | CO[C@H]1COC(=O)CC=C[C@@H](C)[C@H](NS(=O)(=O)c2ccc(C)cc2)COC(=O)CCC[C@@H]1C | 0.118 | -0.279 (inactive) | -0.365 (inactive) | -1.13 (inactive) | -0.198 (inactive) | 0.439 | -0.239 | 0.815 | 0.819 | 0.417
8 | CC(=O)OC[C@H]1O[C@@H](ON=C(C)CCN2CCCc3nc(C)c(C)cc32)[C@H](OC(C)=O)[C@@H](OC(C)=O)[C@@H]1OC(C)=O | 0.237 | -2.36 (inactive) | -0.731 (inactive) | 1.89 (inactive) | -0.112 (inactive) | 0.345 | -0.0626 | -0.164 | 0.604 | 1.06
9 | CO[C@H]1COC(=O)CC=C[C@H](C)[C@@H](OC)COC(=O)[C@@H](C)NC(=O)CC=C[C@@H]1C | 0.0073 | -1.42 (inactive) | -1.15 (inactive) | -0.0824 (inactive) | 0.123 (inactive) | -0.343 | -0.233 | 3.05 | 2.16 | 2.14
10 | C[C@H](ON=C1[C@H]2CCn3c(=O)n(-c4ccccc4)c(=O)n3[C@H]2[C@H](O)[C@@H]2O[C@H]12)c1cn([C@H](CO)Cc2ccccc2)nn1 | 0.087 | 1.92 (inactive) | 0.285 (inactive) | -0.324 (inactive) | 0.578 (inactive) | 1.19 | -0.154 | 0.421 | 0.295 | 0.248
11 | Cc1ccc(S(=O)(=O)NC(CCc2ccccc2)CC(=O)C(C)(C)C)cc1 (stereo not given) | 0.375 | -0.482 (inactive) | 1.1 (inactive) | 0.2 (inactive) | -0.37 (inactive) | 0.191 | -0.0986 | 0.511 | 0.0204 | 0.71
12 | CCCNC(=O)OC[C@H]1O[C@H](CCON=Cc2ccc(C(=O)N3[C@H](c4ccc(C)cc4)[C@@H](C)CC[C@H]3C(=O)OC)cc2)C=C[C@@H]1Oc1ccc(OC)cc1 | 0.157 | -1.73 (inactive) | 0.0699 (inactive) | 2.55 (inactive) | 1.16 (inactive) | 0.0335 | -0.105 | 0.436 | 0.853 | 0.396
13 | CC(CCN1CCCCc2nc(C)c(C)cc21)=NO[C@@H](C)c1cn([C@H](CO)Cc2ccccc2)nn1 | -0.0648 | -0.831 (inactive) | 0.48 (inactive) | 1.62 (inactive) | -0.0513 (inactive) | 0.336 | -0.016 | 0.803 | 0.728 | 1.02
14 | C#CCCCON=C1C[C@@H](O)[C@@H](O)[C@@H]2[C@@H]3C(=O)N(CCC(=O)OCC)C(=O)[C@@H]3CC[C@H]12 | 0.104 | -1.42 (inactive) | 1.11 (inactive) | -0.295 (inactive) | 0.783 (inactive) | 0.873 | -0.0736 | 0.0183 | 0.36 | 1.65
15 | CCN1C(=O)[C@H]2[C@H]3[C@H](O)[C@H](O)CC(=NNC(=O)OCc4ccc(OC)cc4)[C@@H]3CC[C@H]2C1=O | -0.0453 | 0.821 (inactive) | -0.409 (inactive) | -0.291 (inactive) | -0.523 (inactive) | -0.0023 | -0.0521 | -1.18 | -0.703 | -1.17
